Laboratory results published in PubChem BioAssay (NCI).
The panel holds about 79,000 compounds, 15% with a hit somewhere; the sample as a whole holds those more often. The source made the active and inactive calls. No stated cut-off is given here; in the data, active means growth inhibition above about 70%; inactive means the rest.

Test: NCI Yeast Anticancer Drug Screen. Data for the wt1 strain (AID 149);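 further: 0% = growth of vehicle-treated wt1 cultures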
Conditions: S. cerevisiae wt1 strain (SPY 50644) growth inhibition; at 3.7 µM; stronger effect = higher value
Method in brief: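 Each compound is tested on wt1 yeast and the loss of growth versus vehicle gives the inhibition value.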
With `Cc1cccc2c(C(O)CBr)cc(-c3ccc(Cl)cc3)nc12` (configuration not stated) the growth inhibition was -5% (inactive). In the case of `CN(C)C[C@H]1CC[C@@H](CN(C)C)C1=O`, the growth inhibition was 25% (inactive). With `CC1=C(SCCO)C(=O)c2ccccc2C1=O` the growth inhibition was -4% (inactive). For `COC(=O)CCNc1c2ccccc2nc2cccc([N+](=O)[O-])c12`, the growth inhibition was 87% (active). For `CC(/C=C/c1ccc2c(c1)OCO2)[N+](=O)[O-]` (configuration not stated), the growth inhibition was 71% (active). For `COC(=O)C1=C(C)NC(C)=C(C(=O)OCCCN2CCC(c3ccccc3)(c3ccccc3)CC2)C1c1cccc([N+](=O)[O-])c1` (configuration not stated), the growth inhibition was -5% (inactive). In the case of `CCOC(=O)c1cnc2c(C(F)(F)F)cccc2c1N=[N+]=[N-]`, the growth inhibition was 1% (inactive). With `O=[N+]([O-])c1cc2no[n+]([O-])c2cc1N1CCCCC1` the growth inhibition was 53% (inactive). With `COC(=O)c1ccc(NCC2=CC(=O)C=CC2=O)cc1O` the growth inhibition was 2% (inactive). With `CCCCCCCCNC(=O)C1=C(C)NC(C)=C(C(=O)NCCCCCCCC)C1` the growth inhibition was 3% (inactive). In the case of `S=C(Nc1ccc(Cl)c(Cl)c1)SCc1ccc2c(c1)OCO2`, the growth inhibition was 49% (inactive). In the case of `O=S(=O)(CCCl)c1ccccc1Cl`, the growth inhibition was 23% (inactive). For `Nc1ccccc1CC(O)C(=O)O` (configuration not stated), the growth inhibition was 3% (inactive). In the case of `CN(C)c1ccc(Sc2ccc3nc(N)nc(N)c3c2)cc1`, the growth inhibition was 12% (inactive). In the case of `CC(C)C1=CCC2C(=C1)CCC1C(C)(C(=O)O)CCCC21C` (configuration not stated) (tested in a mixture with another compound), the growth inhibition was 15% (inactive). With `Cc1ccc(S(=O)(=O)Oc2cc(Cl)c(Cl)cc2Cl)cc1` the growth inhibition was -4% (inactive). For `CSC(=S)Nc1cc(C)ccn1`, the growth inhibition was -3% (inactive).
